Compounds without any hit were thinned out: in the full panel of roughly 79,000, 15% have a hit. A number with no mark means an inactive call. Active and inactive are the calls of the source. No stated cut-off is given here; in the data, active means growth inhibition above about 70%; inactive means the rest.
Tests used:
[1] = NCI Yeast Anticancer Drug Screen. Data for the rad50 strain (AID 155);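 further: 0% = growth of vehicle-only cultures of the same strain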; conditions: S. cerevisiae rad50 strain growth inhibition; at 50.0 µM; hits give high values
Method in brief: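 DNA repair mutant yeast, compound exposure, growth read-out; inhibition is taken relative to vehicle.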

[2] = NCI Yeast Anticancer Drug Screen. Data for the mec2-1 strain (AID 157); conditions: S. cerevisiae mec2-1 strain, at 50.0 µM, hits give high values
Method in brief: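 Readout is yeast growth inhibition, normalised to vehicle-treated controls, in the mec2-1 strain exposed to compound.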

[3] = NCI Yeast Anticancer Drug Screen. Data for the sgs1 mgt1 strain (AID 161);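 further: 0% = growth of cultures given vehicle only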; conditions: S. cerevisiae sgs1 mgt1 strain, at 50.0 µM, hits give high values
Method in brief: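 Percent growth inhibition was derived by comparing compound-exposed mutant yeast with vehicle-exposed cultures. The strain carries alterations in DNA damage repair.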

[4] = NCI Yeast Anticancer Drug Screen. Data for the cln2 rad14 strain (AID 165);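 further: 0% = growth equal to vehicle treated cultures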; conditions: S. cerevisiae cln2 rad14 strain, at 50.0 µM, hits give high values
Method in brief: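 Relative to vehicle controls, growth inhibition of compound-treated cln2 rad14 yeast was recorded.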

[5] = NCI Yeast Anticancer Drug Screen. Data for the bub3 strain (AID 167); conditions: S. cerevisiae bub3 mutant strain, at 50.0 µM, hits give high values
Method in brief: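 In this screen, a yeast mutant lacking normal mitotic checkpoint function is challenged with compound. Relative growth versus vehicle gives the inhibition value.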

[6] = NCI Yeast Anticancer Drug Screen. Data for the mlh1 rad18 strain (AID 175); conditions: S. cerevisiae mlh1 rad18 strain growth inhibition; at 50.0 µM; hits give high values
Method in brief: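 Test agents were incubated with a yeast strain of defined genotype (DNA damage repair defect). Inhibition of growth was derived by comparison with vehicle-exposed cultures.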

Row | Compound | growth inhibition [1] | growth inhibition [2] | growth inhibition [3] | growth inhibition [4] | growth inhibition [5] | growth inhibition [6]
1 | c1cc(C2N3CCCN2CC3)ccn1 (configuration not stated) | 10% | -27.7% | -34% | -19.9% | -2.35% | -15.2%
2 | CCCCCCCCCCCCCCCC(=O)OCC(C[As](=O)(O)O)OC(=O)CCCCCCCCCCCCCCC (configuration not stated) | 26.1% | 5.9% | -15.1% | 9.5% | -0.15% | 13.5%
3 | N.N.N.N.N.N.O=N[O-].[Br-].[Co+3].[Co+3].[OH3+].[OH3+] | 7.15% | 9.25% | -15.4% | 15.9% | 6.25% | -7.9%
4 | CCOC(=S)S.[Ag] | 1.6% | -17.4% | -2.05% | -31.6% | -15.2% | 14.4%
5 | OCCCN=Cc1ccccc1O.OCCCN=Cc1ccccc1O.[Cu] | 38% | -9.5% | 22.2% | -32.1% | 0.35% | 15.6%
6 | CC(C)NCc1ccccc1 | -4.25% | -12.3% | 19.5% | 9.8% | 7.35% | -6.05%
7 | O=[N+]([O-])c1cc(S(=O)(=O)F)cc(Cl)c1S | 98.9% (active) | 99% (active) | 98.8% (active) | 90.5% (active) | 98.8% (active) | 98.8% (active)
8 | C=C1C(=O)OC2/C=C(\C)CC/C=C(/C)CC(OC(=O)/C(=C/CO)CO)C12 (configuration not stated) | 6.3% | -11.6% | 14.7% | 13% | -6% | -54.7%
9 | C[N+](C)([O-])CCNC(=O)c1cc(N(CCCl)CCCl)c([N+](=O)[O-])cc1[N+](=O)[O-] | -7.55% | -35% | -3.9% | -63.5% | -4.95% | -11.8%
10 | O=CC1(c2ccccc2)CCN(Cc2ccccc2)CC1 | 38.8% | -16.1% | 45.1% | 41.3% | 38.1% | 17.4%
11 | CC(=O)Cc1ccc(C)cc1 | -40.4% | -41.8% | -29.5% | 7.3% | -44.5% | -20.3%
12 | CN(C)NP(=O)(NN(C)C)c1ccccc1 | -49.9% | -18.1% | -22.4% | -67.8% | -1.6% | -14.4%
13 | CC([OH2+])CNCCN.CC([OH2+])CNCCN.O=[N+]([O-])[O-].[Cu+2] (configuration not stated) | -10.1% | -8.95% | 5.25% | -39.6% | -0.7% | 0.2%
14 | O=C(O)Cc1ccc2c(c1)OCO2 | 20.9% | -0.35% | 28.1% | 12.2% | -11.3% | 23.6%
15 | CC(=O)NC1C([Se][As](C)C)OC(COC(C)=O)C(OC(C)=O)C1OC(C)=O (configuration not stated) | -15.2% | -20.4% | 23.6% | -7.3% | -2.95% | -6.5%
16 | C/C=C\C(C)=C/C(C)C(=O)CC(O)CC1CC(=O)NC(=O)C1 (configuration not stated) | 11.6% | -20.4% | -6.9% | 11.8% | 7.85% | 13.3%
17 | CC(CCl)N1CCCCCC1 (configuration not stated) | -14.3% | -16.8% | 8% | -20.8% | 5.3% | -6.8%
18 | CCCCOP(=O)(OCCCC)SCl | -9.4% | 1.7% | 3.2% | 13.9% | -11.1% | 6%
19 | c1cc2[se][se]c3c4cccc5[se][se]c(c(c1)c23)c54 | 1.05% | -8.7% | -26.8% | -3.95% | -1.8% | -31.1%

Row | Compound | growth inhibition [1] | growth inhibition [2] | growth inhibition [3] | growth inhibition [4] | growth inhibition [5] | growth inhibition [6]
20 | C/C(CC(C)(C)N1CC1)=N\N | -19.7% | -12.8% | -7.75% | -20.1% | -7.95% | -8.95%
21 | CN=c1ssc(/N=C(\SC)N(C)C)[n+]1C | -17.7% | -10.1% | -13.8% | -65.7% | -19.4% | 3.05%
22 | O=C1C(Br)=CC2(C=C1Br)CCN=c1c(O)c3c(c(O)c12)=NC=N3 | 27.3% | 15.7% | 20.5% | 19.1% | 12.7% | -9.4%
23 | CCOC(=O)CC(=O)CCl.[Cu+2] | -14.9% | -8.9% | -40.4% | -31.6% | -15.9% | -3.2%
24 | C[C@]12CCc3nonc3C1CC[C@@H]1C2CC[C@@]2(C)C1CC[C@@H]2O (some centres not stated) | 3.65% | -0.65% | -0.4% | -53.1% | -7.55% | -2.1%
25 | Brc1ccc(-c2csc3c4ccccc4cc[n+]23)cc1 | 14.6% | -3.25% | 12.2% | -2.45% | 21.8% | -1.75%
26 | [O-][Cl+3]([O-])([O-])[O-].[O]=[Ru]=[O].c1ccc(-c2ccccn2)nc1.c1ccc(-c2ccccn2)nc1 | 21.9% | 20.9% | 22.4% | 14.2% | 13.7% | 27.4%
27 | Cc1cc(NC(=O)/C=C/c2ccc([N+](=O)[O-])cc2Cl)ccc1S(=O)(=O)F | -30.5% | -8.5% | -5.6% | -17.4% | 2.85% | -32.5%
28 | O=C1NC(=O)C(O)(C2=C(O)CCC2=O)C(=O)N1 | 12.8% | -0.3% | 4.9% | -25.6% | 13.9% | 10.4%
29 | FC1(F)[Se]C2C3CCC(C3)C2C1(F)F (configuration not stated) | -30.9% | -11.6% | -3.6% | -16.1% | -0.15% | -40.7%
30 | CC(C)c1cccc(C(C)C)c1O | 22.2% | 26% | -21.9% | 3.5% | 10.9% | 12.9%
31 | CS(=O)(=O)c1ccc([As](=O)(O)O)cc1 | 5.7% | 0.1% | 20.6% | -34.1% | 5.2% | -11.8%
32 | c1ccc(N2CCN(c3ccccc3)CC2)cc1 | -31.7% | -8.35% | -1.15% | -57.5% | 37.8% | 13.8%
33 | CC(C)(O)OC1COC(C2CS2)C1O (configuration not stated) | 18.1% | 15.6% | 3.95% | 34.8% | 29.6% | -22.4%
34 | CCC[CH2][Sn]([Br])([c]1ccccc1)[c]1ccccc1 | 99% (active) | 99% (active) | 99.4% (active) | 99.1% (active) | 99% (active) | 98.9% (active)
35 | C[C@]12CCC(=O)C[C@@H]1CC[C@@H]1[C@@H]2CC[C@]2(C)[C@@H](OC(=O)N(CCCl)N=O)CC[C@@H]12 | 36.8% | 33.8% | 24.5% | 55.2% | 29.9% | 60.1%
36 | CCC1(C/C=C/Cl)C(=O)NC(=O)NC1=O | 7.65% | -3.5% | -29.5% | -38.5% | 6.45% | -29.1%
37 | CC1(C)N=C(N/N=C/c2ccccc2)SP1(=O)NNc1ncccn1 (configuration not stated) | -7.85% | 0.95% | -20.1% | 2.35% | 3.55% | 1.25%

Source: PubChem BioAssay (NCI)
